Laboratory results from PubChem BioAssay (EPA / NIEHS).
Inconclusive results are not listed. Some structures have more than one record in an assay (separate samples or runs), and their calls can disagree. Active and inactive are the calls of the source. The calls were made as follows: active = hit-call score of the fitted dose curve at least 0.9, where 1 is the maximum; inconclusive = response in the unintended direction; inactive = score below 0.9.

Molecular target: zebrafish Thyroid Hormone Receptor alpha (TRa), thraa (gene 30670) (UniProt Q98867)
Sequence (Q98867 whole entry, looked up, the tested form may be a part): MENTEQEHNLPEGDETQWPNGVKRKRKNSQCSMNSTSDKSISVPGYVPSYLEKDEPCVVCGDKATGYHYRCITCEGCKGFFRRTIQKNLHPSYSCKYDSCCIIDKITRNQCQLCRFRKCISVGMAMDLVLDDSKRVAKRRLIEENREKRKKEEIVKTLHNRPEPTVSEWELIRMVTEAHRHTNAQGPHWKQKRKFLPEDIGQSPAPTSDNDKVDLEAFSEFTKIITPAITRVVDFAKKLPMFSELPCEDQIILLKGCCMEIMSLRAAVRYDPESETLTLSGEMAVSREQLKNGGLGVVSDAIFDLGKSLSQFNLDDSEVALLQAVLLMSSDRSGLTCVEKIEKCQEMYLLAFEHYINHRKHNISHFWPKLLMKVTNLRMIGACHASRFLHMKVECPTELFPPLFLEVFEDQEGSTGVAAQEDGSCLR
Test: ATG_zfTRa_XSP2: Attagene TRANS-FACTORIAL Multi-Species (XSP1) HepG2 Assay for zebrafish Thyroid Hormone Receptor alpha (TRa) (AID 2283832);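 also: actives raise zebrafish TRa-Gal4 reporter transcript above DMSO baseline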
Protocol: ATG_XSP2_multi-species_TRANS is a cell-based, multiplexed assay created by modifying the existing Attagene TRANS-FACTORIAL system to include a panel of nuclear receptors from some or all the following species: human (Homo sapiens), mouse (Mus musculus), frog (Xenopus laevis), zebrafish (Danio rerio), chicken (Gallus gallus), and turtle (Chrysemys picta). The ECOTOX-FACTORIAL format uses HepG2, a human liver cell line, with measurements taken at 24 hours after chemical dosing in a 24-well plate. Xsp2 included 3 nM 6-alpha-fluorotestosterone and 1.5 nM norgestrel to stimulate the androgen receptor.ATG_zfTRa_XSP2 is one of 29 assay components measured or calculated from the ATG_XSP2_multi-species_TRANS assay. It is designed to make measurements of mRNA induction, a form of inducible reporter, as detected with fluorescence intensity signals by Reverse transcription polymerase chain reaction (RT-PCR) and Capillary electrophoresis technology.The assay endpoint ATG_zfTRa_XSP2 was analyzed in the positive analysis fitting direction relative to DMSO as the negative control and baseline of activity. Using a type of inducible reporter, measures of mRNA for gain-of-signal activity can be used to understand the reporter gene at the transcription factor-level as they relate to the gene TR. Furthermore, this assay endpoint can be referred to as a primary readout, because this assay has produced multiple assay endpoints where this one serves a reporter gene function. To generalize the intended target to other relatable targets, this assay endpoint is annotated to the nuclear receptor intended target family, where the subfamily is non-steroidal.
Human liver HepG2 cells are transiently transfected with multiple reporter transcription units (MRTUs) in 6-well plates using FuGene 6 reagent (Roche; 3 ml FuGene/1 mg DNA). The MRTU constructs are regulated by a cis-regulating element (promoter). […] A major difference between the CIS and TRANS system is that in CIS activities of endogenous TFs are measured, whereas the TRANS assay evaluates changes in activities of exogenous, chimeric NR-Gal4 proteins. […] At the end of 24 hour incubation, total RNA was isolated using TriZol reagent (Invitrogen). The isolated RNA is then reverse-transcribed using oligo(dT) primer and Mo-MLV reverse transcriptase (Invitrogen) with DNAse I (Ambion) treatment for 30 min. The one-tenth of the produced cDNA was amplified by PCR using Taq DNA polymerase (Invitrogen) and two reporter sequence-specific primers. The PCR products were fluorescently labeled by primer extension with 6-arboxyfluorescein (6-FAM) 5'-labeled reporter sequence-specific primer (2 min at 95 C, 20 s at 68 C and 10 min at 72 C) and these products were digested with 5U of HpaI (New England Biolabs) for 2h at 37 C. The fragments were purified using Qiaquick PCR columns (Qiagen), analyzed on an ABI 3130xL genetic analyzer (Applied Biosystems) with peak positions identified by using a set of X-rhodamine (ROX)-labeled MapMarker1000 molecular weight standards (BioVentures). The raw capillary electrophoresis data was processed using Attagraph software (Attagene).

Row | SMILES | outcome | AC50
1 | Oc1ccc(-c2ccccc2)cc1 | inactive | 
2 | Clc1ccc(C2(Cn3cncn3)CC(Br)CO2)c(Cl)c1 (stereo not given) | inactive | 
3 | CC1(C)CCC(Cc2ccc(Cl)cc2)C1(O)Cn1cncn1 (stereo not given) | inactive | 
4 | CC(=O)C=C(C)C | inactive | 
5 | COP(=O)(OC)O/C(=C\Cl)c1cc(Cl)c(Cl)cc1Cl | inactive | 
6 | CC(C)C1CCC(Cc2ccc(Cl)cc2)C1(O)Cn1cncn1 (stereo not given) | inactive | 
7 | C[C@]12CC[C@H](O)CC1=CC[C@@H]1[C@@H]2CC[C@]2(C)C(=O)CC[C@@H]12 | inactive | 
8 | CC(C)(C)c1cc(O)ccc1O |  | 54.9 µM (active)
9 | C[C@H]1CCCC(=O)CCC/C=C/c2cc(O)cc(O)c2C(=O)O1 | inactive | 
10 | C[C@]12CCC(=O)C[C@@H]1CC[C@@H]1[C@@H]2CC[C@]2(C)[C@@H](O)CC[C@@H]12 | inactive | 
11 | Oc1c(I)cc(I)cc1I | inactive | 100 µM (active)
12 | CC12CC1(C)C(=O)N(c1cc(Cl)cc(Cl)c1)C2=O (stereo not given) | inactive | 
13 | O=S(=O)(c1ccc(Cl)cc1)c1ccc(Cl)cc1 | inactive | 
14 | O=C1C2(Cl)C3(Cl)C4(Cl)C(Cl)(Cl)C5(Cl)C3(Cl)C1(Cl)C5(Cl)C24Cl (stereo not given) | inactive | 
